Measured values published in article PMC7819943, “Rice protein-binding microarrays: a tool to detect cis-acting elements near promoter regions in rice”.
Whole data set: some 68,000 sequences, median “fluorescence intensity (a.u.)” near 9,100, cut for the highest 2% near 16,000. The sample holds the highest values, similar sequences and a random draw of the others, so the mix is not that of the screen.

Each sequence was assayed against OsWRKY34 (Oryza sativa, UniProt Q0JBA9 1-250) (assay: protein-binding microarray (RPBM); PBS, 2% BSA, 51.3 ng/ul salmon testes DNA, 50 uM zinc acetate, 200 nM TF, 25 C, 1 h; high values mean tight binding). Details: protein: recombinant; tags: N-terminal polyhistidine and DsRed monomer fusion (pET32a); label: CyDye5-dUTP incorporated in the synthesized complementary strand; 3' TTTTT single-stranded linker to array surface; dsDNA, one strand shown.
Chain of OsWRKY34 (Q0JBA9 entry or part of it): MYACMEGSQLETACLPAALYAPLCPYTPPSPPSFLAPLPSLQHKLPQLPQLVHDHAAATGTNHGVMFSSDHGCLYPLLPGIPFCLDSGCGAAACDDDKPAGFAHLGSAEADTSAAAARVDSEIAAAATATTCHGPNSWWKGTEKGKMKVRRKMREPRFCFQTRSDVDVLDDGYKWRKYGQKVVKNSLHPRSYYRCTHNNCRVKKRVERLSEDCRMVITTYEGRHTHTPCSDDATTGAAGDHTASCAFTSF
Summary of the method: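 For the binding signal, per-feature fluorescence intensity was read in arbitrary units on an Axon 4000B scanner. Before scanning, a 2% BSA-blocked custom Agilent array made double-stranded with Cy5-dUTP was washed after 1 h at 25 °C with 200 nM protein and 50 µM zinc acetate. The proteins were Ni–NTA-purified transcription factors with N-terminal polyhistidine and DsRed fusions, expressed in E. coli BL21-CodonPlus.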
“CTTGTCTCTCTTTCTCTTTCTCTCTCTCTCACCTGTTATTCGGAGTCACCTAGTGCAG” was tested, and the binding signal was 9740 fluorescence intensity (a.u.).
For “CCCAGGTAGGATATGTGTATGTGTTTATATGGGTGAGTCTCGGAGTCACCTAGTGCAG”, the binding signal was 9300 fluorescence intensity (a.u.).
With “TAAAGCTTTATATAGCTGGCCCGCTGACTTTTTTATATATCGGAGTCACCTAGTGCAG” the binding signal was 9020 fluorescence intensity (a.u.).
With “TGTACTTCAAAAATTTACTTTACCGTGTGTTTTATTTTTTCGGAGTCACCTAGTGCAG” the binding signal was 9650 fluorescence intensity (a.u.).
With “TCCCACCTTCCGCTCGTTTTTCTTGAGCATATGCTTCTCACGGAGTCACCTAGTGCAG” the binding signal was 10100 fluorescence intensity (a.u.).
With “GGGATGGGTAGGGGTGGGTTGTGCTGTATTATACTACACCCGGAGTCACCTAGTGCAG” the binding signal was 19200 fluorescence intensity (a.u.).
With “GTTATTCAAAACTATAGTTATCTTCCGCCTATTTTTTTATCGGAGTCACCTAGTGCAG” the binding signal was 10600 fluorescence intensity (a.u.).
With “TTTTCTTTGCTTTTCGGTTTCGTTCTCCGTTTTGGTTTTTCGGAGTCACCTAGTGCAG” the binding signal was 12400 fluorescence intensity (a.u.).
“CTGATTCATTATACTAGGAGGGGTGGGAGGGAGGGAGTACCGGAGTCACCTAGTGCAG” was tested, and the binding signal was 18800 fluorescence intensity (a.u.).
For “GGGAGTAGTATTGATTTGACCATCGTTGACCAAGAATAAGCGGAGTCACCTAGTGCAG”, the binding signal was 17400 fluorescence intensity (a.u.).
With “ACACCGTTGACTTTTTAGCACATGTTGGACTGTTCGTCTTCGGAGTCACCTAGTGCAG” the binding signal was 39800 fluorescence intensity (a.u.).
In the case of “AATGTATGACGCCGTTGACTTTTTGCCCAACGTTTGACCACGGAGTCACCTAGTGCAG”, the binding signal is reported as 38700 fluorescence intensity (a.u.).
For “GATCGTGGGAGGGAGGATTGGCCGGTTGTACTACAGTTGACGGAGTCACCTAGTGCAG”, the binding signal was 8660 fluorescence intensity (a.u.).
For “TTCCGCGTCAACCACCACCGCGCCGGCGTGCGCCTCCGCGCGGAGTCACCTAGTGCAG”, the binding signal was 10300 fluorescence intensity (a.u.).
“ATTCCTTGTTGGTAACTGTACCCAGGGGCGGGTCCAACGTCGGAGTCACCTAGTGCAG” was tested, and the binding signal was 8270 fluorescence intensity (a.u.).
With “ACCATCAAGTTCTGCTTTTCTTCCCCATGTTTTTTTGCCCCGGAGTCACCTAGTGCAG” the binding signal was 10700 fluorescence intensity (a.u.).
“AGGGGTGGATGCGCGTGGGCTGGTGGTGGTGGTGGGGATGCGGAGTCACCTAGTGCAG” was tested, and the binding signal was 19100 fluorescence intensity (a.u.).
With “CATCGCCTCCGCTTCTGCTTTTTTTTTTCTTTTTTCTCGTCGGAGTCACCTAGTGCAG” the binding signal was 10200 fluorescence intensity (a.u.).
For “GATCCTATCATTTTCAACGATGTTAAATCGTCACAGGCTTCGGAGTCACCTAGTGCAG”, the binding signal was 8310 fluorescence intensity (a.u.).
With “TGATGTTACTTTGATTTGGGGTTTGATTTGGGAATATGCACGGAGTCACCTAGTGCAG” the binding signal was 13500 fluorescence intensity (a.u.).
In the case of “TCAAACCTCGCGACTTCTTCTTCCACCTCTCGCTCCGGGCCGGAGTCACCTAGTGCAG”, the binding signal is reported as 11800 fluorescence intensity (a.u.).
In the case of “ATACTCTCATTTTTGTTTGCTCTATTCTTTGCTTTTAGAACGGAGTCACCTAGTGCAG”, the binding signal is reported as 10200 fluorescence intensity (a.u.).
With “GCCGTCCGCCGTGAGCCGGTGCTGTCCACGACGTCGTCTTCGGAGTCACCTAGTGCAG” the binding signal was 9640 fluorescence intensity (a.u.).
For “CGTCGACGACGTCTCGATCGATCGGTGGTGGTGGTGGTGGCGGAGTCACCTAGTGCAG”, the binding signal was 8540 fluorescence intensity (a.u.).
“TTCACGTAACTTACTTGCTCTAATCGTCGGTGGCTGGATCCGGAGTCACCTAGTGCAG” was tested, and the binding signal was 9270 fluorescence intensity (a.u.).
With “TCTCTCTCACTCTTCCGGTCTTCCCTGGGCAGGCTAGCCGCGGAGTCACCTAGTGCAG” the binding signal was 8840 fluorescence intensity (a.u.).
In the case of “GCAACTGTGTTTTCAATTCTGCAAATGCTATTCTCTGTTACGGAGTCACCTAGTGCAG”, the binding signal is reported as 11800 fluorescence intensity (a.u.).
For “CCCGCACCGCAACACGCACACCCACGCGCACGCACAAACCCGGAGTCACCTAGTGCAG”, the binding signal was 8060 fluorescence intensity (a.u.).
For “CGCCGAGGGGAGGGGAGGGGAGGTTGCCATTGTTGTCCATCGGAGTCACCTAGTGCAG”, the binding signal was 22000 fluorescence intensity (a.u.).
In the case of “ACGTTATTTATTGTTTTAGGTTCAATCTACGAGTTTCTTTCGGAGTCACCTAGTGCAG”, the binding signal is reported as 10700 fluorescence intensity (a.u.).
For “ACTGGTCGAACCTTGGCGGGGAGGGGCCGGCCGGCCTCATCGGAGTCACCTAGTGCAG”, the binding signal was 8640 fluorescence intensity (a.u.).
In the case of “CACTTTATTTTTGAAAATTCGGGTGGGTAAGCTGGTGACTCGGAGTCACCTAGTGCAG”, the binding signal is reported as 19200 fluorescence intensity (a.u.).
In the case of “TTGGATCGTTTGCTTTTCTTTGCCTTTCTTTTGGATTTCTCGGAGTCACCTAGTGCAG”, the binding signal is reported as 11700 fluorescence intensity (a.u.).
For “CAGCAGATTGCCCATCTCTCGTTGTACTGCCAATCTCTCCCGGAGTCACCTAGTGCAG”, the binding signal was 9530 fluorescence intensity (a.u.).
In the case of “TCTCGCCACCTTCGCCTCCATCTCATCGACCGCCCACTTCCGGAGTCACCTAGTGCAG”, the binding signal is reported as 12800 fluorescence intensity (a.u.).
In the case of “TTAGCACATGTTTGACCGTTCGTCTTATTCAAAAACTTTTCGGAGTCACCTAGTGCAG”, the binding signal is reported as 12600 fluorescence intensity (a.u.).
For “CTGCAATCTAGCCATCTGTTATCTATCCATGCATCGATGTCGGAGTCACCTAGTGCAG”, the binding signal was 8120 fluorescence intensity (a.u.).
“ACATCAACACACCATCACTCGCACAAAACACACTAATAAACGGAGTCACCTAGTGCAG” was tested, and the binding signal was 8440 fluorescence intensity (a.u.).
For “TTTGGGGTGTGTTTTTGTCTAGAGGTAAAGTTTTTAAAGTCGGAGTCACCTAGTGCAG”, the binding signal was 10600 fluorescence intensity (a.u.).
For “TCATATTGTACCTTCCACTTTTATTCTTTTAAAGCCTATACGGAGTCACCTAGTGCAG”, the binding signal was 9560 fluorescence intensity (a.u.).
In the case of “ATAAAATAGTTGACTGGCTATCTTCTACTCCACTTGGTATCGGAGTCACCTAGTGCAG”, the binding signal is reported as 8860 fluorescence intensity (a.u.).
In the case of “CAATGCACTGTTCATCTTCAGTAGTTATGTTTTCTCAGTGCGGAGTCACCTAGTGCAG”, the binding signal is reported as 10400 fluorescence intensity (a.u.).
